Assay results as given in the supplement of paper PMC11417369.
± gives the standard deviation of the averaged measurements. In all, about 25,000 sequences were measured (“ln(normalized median fluorescence intensity)”: median about 7.9, highest 2% from about 11 on). The list comes from a sample in which the highest values are over-represented; it also holds similar and randomly drawn sequences.

Test system: PfAP2-I AP2 domain 3 (GST-tagged)
Experiment: gcPBM binding intensity (ln(normalized median fluorescence intensity)); higher = stronger DNA binding
Summary of the method: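 Each value is the highest Masliner-normalised natural-log median intensity across replicate spots of either orientation of a probe. The probes were primer-extended double-stranded 36-bp intergenic genomic sequences on an Agilent 4 × 180k array, alongside negative controls, exposed for 1 h to GST-tagged P. falciparum DNA-binding domains expressed in E. coli. Bound protein was picked up with Alexa488 anti-GST antibody and scanned at 488 nm.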

In order of falling “gcPBM binding intensity (ln)” value:
1. ATATATATATATAGTGCACACATATAAAATATATAT [CACACA_site8884]  11.5 ± 0.15
2. TATTTTTGGTTATGTGTGCACTATGAACAACAAAAT  11.4 ± 0.26
3. TGTGCATAATTTTGTGCACACCACGCTAATAATTTT [CACACA_site2915]  11.4 ± 0.48
4. ATTACACATATAGTAGTGCAATAACTCCAAAAAAAA  11.4 ± 0.6
5. TTTGTTCATATTATTGTGCACTTAAACGTAACAAAA [GTGCAC_site9505]  11.3 ± 0.39
6. ATATATATATAGTGCACACATATAAAATATATATAA [CACACA_site2745]  11.29 ± 0.078
7. ATATATATATATATTGTGCACAAAAAAAAATAAGCA  11.2 ± 0.15
8. TTTATATTCTTAAGTGTGCACTATATATATATATAT [GTGCAC_site9719]  11.2 ± 0.23
9. AAATAAATTTGACCAGTGCAATAACTTTGTATACCT [GTGCAC_site9446]  11.2 ± 0.64
10. TTATACAGGACAATAGTGCACATAAATATATGTATA  11.2 ± 0.51
11. AATAATAAAAATATTGTGCACTTGTATATTTATTAT [GTGCAC_site9963]  11 ± 0.11
12. TATTAACAAATTTATGTGCACTGAGGACAAATATAT  10.96 ± 0.085
13. TATATATAAATATATGTGCACTTTTTATATTTATAT  11 ± 0.13
14. ATTATTAATAATTGTGTGCACAAATATTTATATGCT  10.815 ± 0.007
15. TTATATGCACTTTTTGCACACGTATGAATAACAAAA [CACACA_site1811]  10.8 ± 0.86
16. AATAACTATATATGTGTGCACAAAAATTTGACATAA  10.7 ± 0.049
17. AGTATAAGCATTATTGTGCACATAATTATAATTTTT  10.6 ± 0.53
18. CTTTTTTTGACCTTAGTGCAAATAACTATATATTAT  10.5 ± 0.41
19. GCCCCCAAATTATGTGTGCACTTTATATTCCTGAGA [GTGCAC_site9474]  10.4 ± 0.23
20. GATGTTTCTATTTTAGTGCATTTTAAATAAATAAAT  10.4 ± 0.12
21. TTTTCTTGGTTCAGTGTGCACTTATATATATATATA  10.3 ± 0.2
22. AAATACTTAACATTGGTGCATATTTGTAAAATTATT [GTGCAC_site9515]  10.3 ± 0.55
23. ATGAAACACTCCATAGTGCAAAATATATATTATATT  10.27 ± 0.057
24. TATATATATATGTGCACACATAATAAAAAAAAAAAT [CACACA_site3831]  10.3 ± 0.11
25. AAATATATGTTATATGTGCACTTTTTTTTTTTTTTT [GTGCAC_site9667]  10.21 ± 0.035
26. ACTCAAACCTTTAGAGTGCAAAAAAAAAAAAAAAAA [GTGCAC_site9952]  10 ± 0.21
27. TTAACATACACTCTAGTGCATATATATAACAAAATA [GTGCAC_site9724]  10 ± 0.17
28. ATATGCACTTTTTGCACACGTATGAATAACAAAATA [CACACA_site1810]  10 ± 0.25
29. AATAATAAAAAAAGTGCACACACATAATATATATAT [CACACA_site9100]  9.95 ± 0.014
30. TAATAAAAAAAGTGCACACACATAATATATATATAT [CACACA_site3340]  9.93 ± 0.37
31. ATTTATATTAAAAGTGTGCACTTTTTTTTTTTTTTT  9.77 ± 0.085
32. ATAGGCACTTTTTGCACACGTATGAATAACAAAATA [CACACA_site5069]  9.54 ± 0.13
33. ATATAAATATAGTGTGCACACACATAATATATATAT [CACACA_site8713]  9.49 ± 0.11
34. TACAGAAATTTATATATATATATATATATATATATA [XGTACX_negctrl_site209]  9.39 ± 0.54
35. ACAAAAAAAATAAGCACACATATATATATATATATA [CACACA_site816]  9.38 ± 0.36
36. ATATATATATAATTTGTACACACAAATATGCATATA [CACACA_site9136]  9.18 ± 0.24
37. TAATTGATTCTTCACCGTACTCACACATATATATAT [XGTACX_site6530]  8.99 ± 0.085
38. ATAATATATGTATGTATGCACTTTTATTATTTTTTT  8.96 ± 0.15
39. ATTTTATGAAATGTTGCACACAAAAAACAACATGTT [CACACA_site8408]  8.95 ± 0.092
40. ATAAACATCTAGTGCTGTACACAATTTGATTTTTTT [XGTACX_site3110]  8.9 ± 0.31
41. TTTTCTTTTTGTTCGTGTACACACATGAAATTTATA [XGTACX_site3301]  8.78 ± 0.68
42. TAGGAAAAAAATACAGTGCAATTTTTATATAAATAA [GTGCAC_site9979]  8.62 ± 0.5
43. ATGTTATAAGATTTATGTACACACATATACACACCT [XGTACX_site1316]  8.35 ± 0.21
44. TAAAATATTATCTACGCACACATTAAAATAAAAAAA [CACACA_site3709]  8.32 ± 0.2
45. TATAAAAATAAGCACACACACAAATATATATTTATT [CACACA_site922]  8.12 ± 0.25
46. ATATTTTTTTTTTTCACACACATTTATATTGTATTA [CACACA_site5695]  8.01 ± 0.79
47. TTGAAAAATGAGCACACACACAAATACATACATATT [CACACA_site3231]  7.97 ± 0.36
48. AATAAAATTTGCGATGCACACAGAATAGCTAATATG [CACACA_site8983]  7.96 ± 0.57
49. TTAAAAAAATATTGAAGTACACACATTATAAACTTT [XGTACX_site3548]  7.89 ± 0.38
50. TTAGCAACTATTACTACACACATTTTTATATAACTT [CACACA_site6762]  7.84 ± 0.59
51. TTTTTGTAAAATAAACGTACAAAACAATTGTTCATT [XGTACX_site6537]  7.82 ± 0.4
52. ATATAAAACTAATTTCTTTTTCTCCTTTTATTTTGT [CACACA_negctrl_site1251]  7.8 ± 0.59
53. TTTAAAATAAATTAATAGAACAAAAATAAAATGATT [GTGCAC_negctrl_site375]  7.78 ± 0.67
54. AAAAAAAAAGAAAAATGTACATACATAAATATATAT [XGTACX_site5664]  7.77 ± 0.68
55. CATAAATCAGCCATAACACACATACCTATATACATA [CACACA_site6324]  7.75 ± 0.57
56. ACTTTAAAAAGATTCACACAAAATATATAAAAATAT [CACACA_site5334]  7.75 ± 0.39
57. TATATTATTTATTTTTGTACATATTATGAATGAATA [XGTACX_site3971]  7.73 ± 0.33
58. ATTAAAACACAATATTCACACATGTATATTATATAT [CACACA_site5191]  7.72 ± 0.51
59. GAATATGTAAAGAAAGGTACACATGAAAATATGTGT [XGTACX_site446]  7.71 ± 0.66
60. AAATTAAAGGCATAAAAGAAAATATTTAATAAAAAA [CACACA_negctrl_site1689]  7.71 ± 0.73
61. AGAATTTTATTATATTGTACTTTTTATAAACCTTGT [XGTACX_site7495]  7.7 ± 0.71
62. TTTTTTATTATATAATTGTATATAAAATTATAATTT [GTGCAC_negctrl_site733]  7.67 ± 0.47
63. TATATATAAATATATACACACATGAAAATAAATAAA [CACACA_site2514]  7.67 ± 0.45
64. AAAAATAAATATATATGTACACATATGTATACAATA [XGTACX_site4692]  7.65 ± 0.38
65. AATACAATAAAATAGTGTACATATATATTATGTATA [XGTACX_site8258]  7.63 ± 0.27
66. CATATATATATATGAACACACAAAAAGAATATTTCC [CACACA_site1493]  7.62 ± 0.63
67. ATGAATACAAAATTATACAAAATTATCAAAAGTATG [CACACA_negctrl_site1453]  7.5 ± 0.49
68. TTGTATACATAAAATGGTACAGAATATATAATTCTA [XGTACX_site7236]  7.45 ± 0.61
69. AACAAACAAATAGTTTATTTTGATTTTTTTAAAAAT [CACACA_negctrl_site693]  7.36 ± 0.65
70. TATTTTTTTTTATTTTTTTTTATTTTGTTTTTTTAT [TGCATGCA_negctrl_site315]  7.32 ± 0.52
71. AAAAAAATTAAATCAAGTACTCATTCTTAAATTATA [XGTACX_site1274]  7.32 ± 0.49
72. CATATATAAAATATATGTACTTATAGAACATAATTT [XGTACX_site1936]  7.3 ± 0.35
73. TATTATATAATAAAAATTATTATTATTTGTATAAAT [CACACA_negctrl_site195]  7.21 ± 0.42
74. TTTTTTAAAAGATAATATTTTATTAATGTATTCTCA [GTGCAC_negctrl_site598]  7.2 ± 0.55
